Bioassay records: PubChem, National Center for Advancing Translational Sciences (NCATS)
USP2a block = qHTS Assay for Inhibitors of Ubiquitin-specific Protease USP2a Using CHOP2 as the Reporter. actives 0.01% (n = 330,000). USP2 core, Ub-CHOP2 coupled fluorogenic reporter, 485/531. Potency, µM (titrated, usually from 38.3 µM), hits mostly inhibitors
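Deubiquitinase activity read as fluorescence (485/531 nm) after Ub-CHOP2 cleavage activates the enterokinase reporter on its substrate; USP2 core 10nM, Ub-CHOP2 and substrate 25nM each, 30min compound preincubation then 60min RT; data normalized to NEM, curves fitted.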
ClpP mod = qHTS Assay for Activators of ClpP; purified B. subtilis ClpP, FRET peptide cleavage, 20 min; Potency, µM (highest dose often 57.5 µM); actives 1.9% (n = 340,000); AID 651965, 2013; active = well fitted falling curve with a large enough effect; inconclusive = small, poorly fitted or top-dose-only effect; inactive = no such curve, though single readings can be large or run the other way; note: the source files actives as falling curves though it sought activators and does not explain the sign; nearly all actives have a fitted effect of over 65% in size
Target sequence (P80244 whole entry, looked up): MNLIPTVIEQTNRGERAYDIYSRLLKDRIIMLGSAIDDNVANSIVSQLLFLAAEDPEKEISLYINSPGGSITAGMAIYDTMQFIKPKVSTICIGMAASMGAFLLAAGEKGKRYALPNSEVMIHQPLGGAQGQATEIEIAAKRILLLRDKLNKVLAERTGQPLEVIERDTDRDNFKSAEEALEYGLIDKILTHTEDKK
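Buffer: 100 mM Tris/HCl pH8, 100 mM KCl, 0.05% low protease BSA, 2.5% glycerol, 0.01% Tween-20. ClpP 10 microg/mL final; 20 min RT; delta FRET normalized to ADEP and DMSO controls.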
PKM2 act = qHTS Assay for Activators of Human Muscle isoform 2 Pyruvate Kinase; Pyruvate kinase PKM (Homo sapiens), P14618; purified PKM2, Kinase-Glo ATP luminescence, activation; response scale: 0% is enzyme alone, no compound; Potency, µM (doses to about 57.5 µM), usual class: activators; actives 0.34% (n = 260,000); AID 1631, 2009; note: nearly all actives have a fitted effect of over 55% in size
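Purified hPK-M2 (>95% pure) converted ADP (0.1 mM final) to ATP with 0.5 mM PEP in 50 mM imidazole pH7.2, KCl, MgCl2, Tween 20, BSA; 1 h at room temperature. ATP detected by Kinase-Glo luminescence.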
Pin1 inhibitor = qHTS Assay to Find Inhibitors of Pin1 | actives 0.009% (n = 390,000) | Peptidyl-prolyl cis-trans isomerase NIMA-interacting 1 (Homo sapiens), Q13526 | Potency, µM (series often up to 115 µM), actives largely listed as inhibitors | Pin1 FP peptide displacement, HiFluor488, 10 min; active = well fitted inhibition curve with a large enough effect in the polarisation, with a control signal flat, not every such curve was filed as active; inconclusive = small, poorly fitted or top-dose-only effect, or effect the other way, or a change in a side signal; inactive = no such curve, though single readings can be large or run the other way; the % refers to the polarisation
Target sequence (Q13526 whole entry, looked up): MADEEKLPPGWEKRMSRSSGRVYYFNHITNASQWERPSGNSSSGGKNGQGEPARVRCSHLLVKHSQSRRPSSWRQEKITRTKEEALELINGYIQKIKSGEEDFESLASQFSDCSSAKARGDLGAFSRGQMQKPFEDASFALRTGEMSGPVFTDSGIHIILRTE
Integrin act MD = qHTS for Activators of Integrin-Mediated Alleviation for Muscular Dystrophy; alpha7betagal myoblasts, beta-gal FDG fluorescence, 48 h; AID 624291, 2012; Potency, µM (highest dose often 38.3 µM), hits mostly activators; actives 0.064% (n = 350,000); note: nearly all actives have a fitted effect of over 60% in size
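Alpha7betagal+/- myoblasts (passage 13) were plated 16-24 hr, then exposed to compounds (1:260 dilution of DMSO stock) for 48 hours at 37C. After MPER lysis, β-galactosidase reporter activity was read as FDG fluorescence (ex 480/em 540) after 30 minutes.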
IL2 activator = qHTS of IL-2 Activators | AID 652025, 2013 | activation, % (series mostly up to about 46 µM) | IL-2 activation reporter assay, cell-based qHTS; stimulated with anti-CD3/CD4/CD28 beads; in transgenic mouse T cells | actives 0.065% (n = 360,000); in the data active = activation above about 50%; inconclusive = mostly about 30% to 49%
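First, unstimulated transgenic mouse T cells were exposed to compound for 60 min. Next, anti-CD3/anti-CD4-coated beads with anti-CD28 were added. Finally, after 18 h at 37 degrees C, EGFP and DsRed were imaged.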
Numbers stand for hits; - = inactive; ? = inconclusive; . = no result given; [ ] = dose if it differs, or a comment. An excerpt weighted towards active compounds, which were near 1.9% of everything screened. Unless noted, calls come from the whole dose curve; as a rule, active = well fitted curve in the direction sought with a large enough effect; inconclusive = small, poorly fitted or top-dose-only effect, or another doubt; inactive = no such curve, though single readings can be large; an effect the other way counts as inactive or inconclusive.

SMILES | USP2a block | ClpP mod | PKM2 act | Pin1 inhibitor | Integrin act MD | IL2 activator
CN(c1ccc(C(=O)NCCc2ccccc2)cc1)S(C)(=O)=O | - | - | - | - | - | -
CCOC(=O)Cc1cnc(NC(=O)Cn2nnc(-c3ccc(OCC)cc3)n2)s1 | - | 22µM | - | - | - | -
COc1ccc(NS(=O)(=O)c2ccccc2)cc1NS(=O)(=O)c1ccccc1 | . | . | . | - | . | .
Cc1ccc(N=Nc2[nH]c3ccccc3c2O)cc1 | - | 25µM | - | ? | - | -
O=S(=O)(c1ccccc1F)N1CCN(c2nc(-c3cccs3)nc3ccccc23)CC1 | . | - | . | - | . | .
CCSc1nc(-c2ccc(OC)cc2)cc(-c2ccccc2)c1C#N | - | 28µM | - | - | -[7.66 µM] | -
NC(=O)C1=C(N=C2CCCCC2)CCCC1 | . | 32µM | . | - | - | -
COc1ccccc1NC(=O)CN(c1ccc([N+](=O)[O-])cc1)S(=O)(=O)c1ccccc1 | - | - | 10µM | - | - | -
COc1ccc(-c2cc(-c3cccs3)c(C#N)c(SCC(=O)NCc3ccccc3)n2)cc1 | - | - | - | - | - | -
O=C(COc1ccccc1C(=O)OCC(=O)N1CCOCC1)Nc1ccc(Br)cc1 | . | - | . | . | . | .
CCn1cc(C(=O)NCc2ccc3c(c2)OCO3)c(=O)c2cc(F)c(N3CCN(C(=O)c4ccco4)CC3)cc21 | - | 25.1µM | - | - | - | -
O=C(C1=C(O)C(=O)N(CCN2CCOCC2)C1c1ccc(Cl)cc1)c1cc2ccccc2o1 (stereo unspecified) | - | - | . | - | - | -
CC(=O)Nc1ccc(SCCN2CCN(CC(C)C)CCC2=O)cc1 | . | . | . | - | . | .
CC(C)N(CC#CC(O)(c1ccccc1)c1ccccc1)C(C)C | - | 32µM | - | - | - | -
COc1c(O)cc2c(c1O)C1OC(CO)C(O)C(O)C1OC2=O (stereo unspecified) | - | - | . | - | . | -
Cc1cccc(C)c1Nc1c(-c2ccsc2)nc2cccc(C)n12 | . | 35.5µM | . | - | . | .
Cc1cccc2c(N=Nc3ccccc3)c(O)[nH]c12 | - | - | . | ? | - | 257
CN(C)c1ccc(/C=[N+]2\C(=O)CC(=O)NC2=O)cc1 | . | - | . | . | . | .
CC(=O)N(c1ccccc1C)C1CCCC1 | - | - | - | - | - | -
CC(C)CN1C(=O)C(=O)N(CC(=O)NC2CCCc3ccccc32)C1=O (stereo unspecified) | - | - | - | - | - | -
COc1cc2c(cc1OC)/C(=C/c1ccc(N(C)C)cc1)C=C2 | . | - | . | . | . | .
COc1ccccc1-c1ccc(/C=C2/C=C(C)OC2=O)o1 | - | 32µM | 13µM | ? | ? | -
CN(C)c1ccc(-c2nc(-c3cccs3)c(-c3cccs3)[nH]2)cc1 | . | 11µM | . | - | . | .
Cc1cccc(/C=C/c2onc(C)c2S(=O)(=O)N2CCC(C(=O)N3CCC(C)CC3)CC2)c1 | - | - | . | ? | - | -
COc1ccc2c(C)cc(SCC(=O)Nc3c(C)n(C)n(-c4ccccc4)c3=O)nc2c1 | - | 25µM | - | - | - | -
CCC(=O)Nc1nonc1-c1nc2ccccc2n1N(C(=O)CC)C(=O)CC | - | 28.2µM | - | - | - | -
COCc1cc(C)nc(N2CCN(c3ccccc3)CC2)c1C#N | - | - | - | - | -[7.66 µM] | -
COc1cc(-c2nc3c(c(C)nn3-c3ccccc3)c3cc(OC)c(OC)cc23)ccc1O | - | 7.94µM | - | - | - | -
CC(=O)OCON[N+]([O-])=NC(C)C | . | - | . | - | . | .
